What all share (experiment): DAPPL (digital affinity profiling via proximity ligation, sequencing); 10 mM Tris-HCl pH 7.5, 50 mM NaCl, 1 mM DTT, 4% glycerol, room temperature, 30 min; GST-TFs on glutathione beads, 16-mer random dsDNA library, 0.1% formaldehyde crosslink after washing; high values mean tight binding
What all share (settings): protein: recombinant; tags: N-terminal GST; dsDNA, one strand shown

In one experiment the target is T1, FLI1 (Homo sapiens, UniProt Q01543 1-452).
T1 sequence: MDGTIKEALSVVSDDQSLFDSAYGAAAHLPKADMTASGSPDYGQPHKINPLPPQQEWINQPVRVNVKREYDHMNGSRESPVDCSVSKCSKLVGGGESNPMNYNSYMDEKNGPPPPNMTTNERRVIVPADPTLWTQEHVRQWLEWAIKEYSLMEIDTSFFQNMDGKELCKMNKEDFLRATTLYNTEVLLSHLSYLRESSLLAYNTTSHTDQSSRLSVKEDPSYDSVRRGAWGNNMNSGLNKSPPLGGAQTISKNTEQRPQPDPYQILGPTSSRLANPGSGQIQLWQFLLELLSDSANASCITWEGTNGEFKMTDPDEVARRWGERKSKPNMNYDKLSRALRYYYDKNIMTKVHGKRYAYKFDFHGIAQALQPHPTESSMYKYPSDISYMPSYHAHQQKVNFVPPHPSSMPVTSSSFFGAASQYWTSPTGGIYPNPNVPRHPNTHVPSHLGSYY
An outline of the steps: (§1)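 Binding signal is each hexamer's read frequency for a factor divided by its frequency in the tag-only sample. The factors were GST-fused human transcription factors from yeast, captured on glutathione beads, DNA-barcoded and pooled with that sample. Pools were incubated with 200 nmole of a random double-stranded 16-mer DNA library in Tris/NaCl/DTT/glycerol buffer at room temperature for 30 min, then washed, crosslinked with 0.1% formaldehyde, proximity-ligated with BsaI/T4 ligase (1 h, 37 °C), PCR-amplified and sequenced on an Illumina NextSeq500.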

The next experiment has as its target T2, ELK1 (Homo sapiens, UniProt P19419 1-428).
T2 sequence: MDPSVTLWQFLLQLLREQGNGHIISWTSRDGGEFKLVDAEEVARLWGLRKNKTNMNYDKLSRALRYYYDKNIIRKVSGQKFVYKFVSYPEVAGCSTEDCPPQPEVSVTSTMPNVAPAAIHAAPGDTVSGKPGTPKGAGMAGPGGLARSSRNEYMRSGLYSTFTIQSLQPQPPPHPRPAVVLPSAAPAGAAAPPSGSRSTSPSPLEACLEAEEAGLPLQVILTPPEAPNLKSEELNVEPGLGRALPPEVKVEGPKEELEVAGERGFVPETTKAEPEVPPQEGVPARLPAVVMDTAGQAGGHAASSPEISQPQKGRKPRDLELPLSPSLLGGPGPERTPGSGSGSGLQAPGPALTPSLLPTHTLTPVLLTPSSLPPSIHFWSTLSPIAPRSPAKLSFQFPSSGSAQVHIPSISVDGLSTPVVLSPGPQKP
An outline of the steps:
as §1

The target in a further experiment is T3, GABPA (Homo sapiens, UniProt Q06546 1-454).
T3 sequence: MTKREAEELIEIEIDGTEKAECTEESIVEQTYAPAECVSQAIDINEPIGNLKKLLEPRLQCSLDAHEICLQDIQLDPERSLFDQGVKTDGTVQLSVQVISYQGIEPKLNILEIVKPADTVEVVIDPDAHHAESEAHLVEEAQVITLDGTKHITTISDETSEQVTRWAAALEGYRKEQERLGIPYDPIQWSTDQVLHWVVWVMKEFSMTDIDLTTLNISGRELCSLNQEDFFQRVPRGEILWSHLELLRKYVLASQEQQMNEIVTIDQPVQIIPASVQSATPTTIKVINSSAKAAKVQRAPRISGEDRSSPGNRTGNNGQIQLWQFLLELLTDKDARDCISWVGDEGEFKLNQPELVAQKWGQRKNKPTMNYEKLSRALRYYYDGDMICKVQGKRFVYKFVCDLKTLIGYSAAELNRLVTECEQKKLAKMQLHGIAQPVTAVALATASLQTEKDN
In short, it runs like this: as §1

The target in the next experiment is T4, ERG (Homo sapiens, UniProt P11308 1-479).
T4 sequence: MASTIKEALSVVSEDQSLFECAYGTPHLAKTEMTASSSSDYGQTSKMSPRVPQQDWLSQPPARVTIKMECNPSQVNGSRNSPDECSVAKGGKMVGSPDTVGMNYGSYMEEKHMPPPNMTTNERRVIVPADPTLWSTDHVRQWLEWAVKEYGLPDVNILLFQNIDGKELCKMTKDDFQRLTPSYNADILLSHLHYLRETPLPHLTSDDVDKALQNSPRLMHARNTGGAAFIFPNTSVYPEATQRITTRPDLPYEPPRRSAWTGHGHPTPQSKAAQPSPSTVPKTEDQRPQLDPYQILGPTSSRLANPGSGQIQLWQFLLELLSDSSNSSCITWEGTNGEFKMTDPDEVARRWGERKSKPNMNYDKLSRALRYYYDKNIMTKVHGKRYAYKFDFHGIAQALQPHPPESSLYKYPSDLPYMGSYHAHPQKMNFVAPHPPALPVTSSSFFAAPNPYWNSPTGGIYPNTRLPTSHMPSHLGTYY
An outline of the steps:
as §1

The target in the next experiment is ELF1 (Homo sapiens, UniProt P32519 1-619). In short, it runs like this: as §1
Chain of ELF1 (P32519 whole entry): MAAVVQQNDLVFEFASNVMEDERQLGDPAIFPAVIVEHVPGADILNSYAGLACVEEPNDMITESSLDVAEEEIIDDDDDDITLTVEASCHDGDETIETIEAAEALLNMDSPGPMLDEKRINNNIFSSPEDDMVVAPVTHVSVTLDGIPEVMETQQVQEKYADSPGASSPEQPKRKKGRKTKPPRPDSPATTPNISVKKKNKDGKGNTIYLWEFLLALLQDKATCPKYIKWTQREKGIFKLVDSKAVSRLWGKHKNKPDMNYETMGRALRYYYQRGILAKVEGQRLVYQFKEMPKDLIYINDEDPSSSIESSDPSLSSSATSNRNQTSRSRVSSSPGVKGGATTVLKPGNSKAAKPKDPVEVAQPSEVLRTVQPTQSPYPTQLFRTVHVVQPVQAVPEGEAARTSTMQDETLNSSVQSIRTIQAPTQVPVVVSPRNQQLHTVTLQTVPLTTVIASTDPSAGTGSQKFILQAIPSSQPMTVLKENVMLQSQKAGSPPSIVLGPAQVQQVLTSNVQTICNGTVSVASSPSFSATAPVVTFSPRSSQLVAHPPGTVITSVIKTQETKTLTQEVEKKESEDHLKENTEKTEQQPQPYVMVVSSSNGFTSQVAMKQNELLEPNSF
The target in the next experiment is T5, EHF (Homo sapiens, UniProt Q9NZC4 1-300).
T5 sequence: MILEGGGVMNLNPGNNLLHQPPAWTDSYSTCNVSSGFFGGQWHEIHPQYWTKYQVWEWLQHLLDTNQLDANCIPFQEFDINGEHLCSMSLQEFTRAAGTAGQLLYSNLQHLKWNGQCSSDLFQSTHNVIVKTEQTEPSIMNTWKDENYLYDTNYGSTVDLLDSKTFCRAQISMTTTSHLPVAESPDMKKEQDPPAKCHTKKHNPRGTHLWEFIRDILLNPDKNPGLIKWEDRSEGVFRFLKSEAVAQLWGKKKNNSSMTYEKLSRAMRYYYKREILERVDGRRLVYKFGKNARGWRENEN
An outline of the steps: as §1

In another experiment the target is SPI1 (Homo sapiens, UniProt P17947 1-270). In short, it runs like this:
as §1

A further experiment has as its target SPIB (Homo sapiens, UniProt Q01892 1-262). In short, it runs like this:
as §1

Another experiment addresses T6, ELK3 (Homo sapiens, UniProt P41970 1-407).
T6 sequence: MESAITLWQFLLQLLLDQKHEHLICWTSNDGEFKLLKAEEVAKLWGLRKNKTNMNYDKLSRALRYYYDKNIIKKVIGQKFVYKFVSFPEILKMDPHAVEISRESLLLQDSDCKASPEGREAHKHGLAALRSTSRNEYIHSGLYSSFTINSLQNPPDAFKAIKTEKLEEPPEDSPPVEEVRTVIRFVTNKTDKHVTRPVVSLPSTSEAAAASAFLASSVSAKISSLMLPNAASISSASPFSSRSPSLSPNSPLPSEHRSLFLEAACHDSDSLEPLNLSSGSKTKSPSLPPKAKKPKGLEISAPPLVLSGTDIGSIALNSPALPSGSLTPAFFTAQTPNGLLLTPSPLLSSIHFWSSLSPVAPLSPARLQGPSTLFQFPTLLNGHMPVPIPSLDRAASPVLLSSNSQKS
An outline of the steps: as §1

The next experiment addresses T7, FEV (Homo sapiens, UniProt Q99581 1-238).
T7 sequence: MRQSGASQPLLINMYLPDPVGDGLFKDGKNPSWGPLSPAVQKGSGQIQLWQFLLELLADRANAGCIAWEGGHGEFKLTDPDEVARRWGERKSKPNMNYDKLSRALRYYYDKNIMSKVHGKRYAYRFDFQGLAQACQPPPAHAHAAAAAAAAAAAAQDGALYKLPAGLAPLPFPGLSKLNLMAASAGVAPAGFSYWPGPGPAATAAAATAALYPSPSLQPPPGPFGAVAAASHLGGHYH
In short, it runs like this:
as §1

The target of a further experiment is ETV5 (Homo sapiens, UniProt P41161 1-510). An outline of the steps: as §1
Chain of ETV5 (P41161 whole entry): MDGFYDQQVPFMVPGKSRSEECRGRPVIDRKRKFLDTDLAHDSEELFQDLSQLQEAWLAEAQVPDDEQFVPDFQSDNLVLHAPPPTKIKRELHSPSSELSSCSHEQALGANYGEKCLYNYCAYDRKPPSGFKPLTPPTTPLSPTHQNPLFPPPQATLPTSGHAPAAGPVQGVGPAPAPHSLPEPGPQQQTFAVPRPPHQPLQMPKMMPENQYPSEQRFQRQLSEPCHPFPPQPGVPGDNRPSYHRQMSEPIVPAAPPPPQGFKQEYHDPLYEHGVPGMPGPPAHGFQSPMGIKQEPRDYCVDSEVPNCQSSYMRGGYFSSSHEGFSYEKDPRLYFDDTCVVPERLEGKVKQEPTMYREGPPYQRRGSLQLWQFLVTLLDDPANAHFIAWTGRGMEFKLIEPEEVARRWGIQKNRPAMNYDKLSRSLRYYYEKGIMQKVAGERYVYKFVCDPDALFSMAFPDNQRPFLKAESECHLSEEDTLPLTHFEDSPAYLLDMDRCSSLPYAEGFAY
A further experiment concerns the target T8, SPIC (Homo sapiens, UniProt Q8N5J4 1-248).
T8 sequence: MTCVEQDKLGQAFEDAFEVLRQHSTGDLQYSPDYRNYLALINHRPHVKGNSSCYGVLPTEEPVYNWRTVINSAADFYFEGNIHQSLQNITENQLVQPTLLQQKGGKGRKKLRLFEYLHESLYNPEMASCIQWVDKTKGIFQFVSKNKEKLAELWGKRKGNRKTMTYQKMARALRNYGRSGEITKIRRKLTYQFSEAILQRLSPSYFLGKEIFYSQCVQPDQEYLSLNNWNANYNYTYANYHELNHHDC
An outline of the steps:
as §1

For another experiment, the target named is ELF4 (Homo sapiens, UniProt Q99607 1-663). An outline of the steps: as §1
Chain of ELF4 (Q99607 whole entry): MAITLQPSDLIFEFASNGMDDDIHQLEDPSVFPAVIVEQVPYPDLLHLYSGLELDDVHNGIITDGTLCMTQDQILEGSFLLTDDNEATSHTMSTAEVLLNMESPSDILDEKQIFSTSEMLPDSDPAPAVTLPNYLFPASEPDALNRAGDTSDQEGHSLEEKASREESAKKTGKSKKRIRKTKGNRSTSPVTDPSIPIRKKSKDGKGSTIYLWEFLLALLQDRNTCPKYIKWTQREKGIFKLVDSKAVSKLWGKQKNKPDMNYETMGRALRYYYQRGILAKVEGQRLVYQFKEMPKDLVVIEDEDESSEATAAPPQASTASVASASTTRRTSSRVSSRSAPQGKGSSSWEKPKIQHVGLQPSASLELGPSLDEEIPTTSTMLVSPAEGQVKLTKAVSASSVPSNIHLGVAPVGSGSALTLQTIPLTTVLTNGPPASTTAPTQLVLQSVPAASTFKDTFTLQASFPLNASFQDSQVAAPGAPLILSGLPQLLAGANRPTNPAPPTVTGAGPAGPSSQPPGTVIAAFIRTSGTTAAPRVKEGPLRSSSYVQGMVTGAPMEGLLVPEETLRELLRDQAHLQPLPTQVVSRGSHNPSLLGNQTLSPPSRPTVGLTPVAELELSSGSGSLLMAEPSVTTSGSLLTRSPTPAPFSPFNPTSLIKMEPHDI
The next experiment deals with T9, ELK4 (Homo sapiens, UniProt P28324-2 1-405).
T9 sequence: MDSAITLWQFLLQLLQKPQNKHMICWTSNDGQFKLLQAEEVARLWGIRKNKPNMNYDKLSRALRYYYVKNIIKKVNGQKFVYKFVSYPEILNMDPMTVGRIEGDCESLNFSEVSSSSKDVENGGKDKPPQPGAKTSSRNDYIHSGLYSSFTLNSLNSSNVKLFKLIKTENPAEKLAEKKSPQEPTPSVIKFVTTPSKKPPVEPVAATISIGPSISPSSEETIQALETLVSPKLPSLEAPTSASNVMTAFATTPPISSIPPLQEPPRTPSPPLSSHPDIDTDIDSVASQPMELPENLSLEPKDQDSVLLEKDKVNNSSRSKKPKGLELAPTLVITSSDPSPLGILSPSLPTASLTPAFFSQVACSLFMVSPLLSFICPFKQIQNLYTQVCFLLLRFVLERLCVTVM
An outline of the steps:
as §1

The next experiment concerns the target T10, ETV2 (Homo sapiens, UniProt O00321 1-342).
T10 sequence: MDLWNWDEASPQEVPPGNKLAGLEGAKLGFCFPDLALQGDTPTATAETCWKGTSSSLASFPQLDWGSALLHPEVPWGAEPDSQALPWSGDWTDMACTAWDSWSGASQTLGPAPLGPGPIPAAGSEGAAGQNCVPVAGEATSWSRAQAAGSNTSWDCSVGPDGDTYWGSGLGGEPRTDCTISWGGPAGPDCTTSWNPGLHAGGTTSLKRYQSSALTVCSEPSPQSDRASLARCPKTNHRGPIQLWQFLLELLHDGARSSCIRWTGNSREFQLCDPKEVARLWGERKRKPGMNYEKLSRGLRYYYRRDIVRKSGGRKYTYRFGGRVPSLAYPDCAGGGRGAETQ
An outline of the steps:
as §1

The next experiment deals with T11, ELF3 (Homo sapiens, UniProt P78545 1-371).
T11 sequence: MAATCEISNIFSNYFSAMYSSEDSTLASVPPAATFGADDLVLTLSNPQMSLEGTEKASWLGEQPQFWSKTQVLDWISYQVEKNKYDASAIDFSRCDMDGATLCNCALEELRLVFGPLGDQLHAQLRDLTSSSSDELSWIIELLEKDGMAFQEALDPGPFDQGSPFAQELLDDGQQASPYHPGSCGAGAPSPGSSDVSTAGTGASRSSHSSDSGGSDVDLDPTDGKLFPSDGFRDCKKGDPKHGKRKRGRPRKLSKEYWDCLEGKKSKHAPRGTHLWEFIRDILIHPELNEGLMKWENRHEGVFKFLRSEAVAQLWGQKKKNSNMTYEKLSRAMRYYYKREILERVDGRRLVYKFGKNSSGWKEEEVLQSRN
An outline of the steps: as §1

The next experiment addresses CRX (Homo sapiens, UniProt O43186 1-299). An outline of the steps:
as §1

The target of another experiment is ETV1 (Homo sapiens, UniProt P50549 1-477). In short, it runs like this:
as §1

Chain of ETV1 (P50549 whole entry): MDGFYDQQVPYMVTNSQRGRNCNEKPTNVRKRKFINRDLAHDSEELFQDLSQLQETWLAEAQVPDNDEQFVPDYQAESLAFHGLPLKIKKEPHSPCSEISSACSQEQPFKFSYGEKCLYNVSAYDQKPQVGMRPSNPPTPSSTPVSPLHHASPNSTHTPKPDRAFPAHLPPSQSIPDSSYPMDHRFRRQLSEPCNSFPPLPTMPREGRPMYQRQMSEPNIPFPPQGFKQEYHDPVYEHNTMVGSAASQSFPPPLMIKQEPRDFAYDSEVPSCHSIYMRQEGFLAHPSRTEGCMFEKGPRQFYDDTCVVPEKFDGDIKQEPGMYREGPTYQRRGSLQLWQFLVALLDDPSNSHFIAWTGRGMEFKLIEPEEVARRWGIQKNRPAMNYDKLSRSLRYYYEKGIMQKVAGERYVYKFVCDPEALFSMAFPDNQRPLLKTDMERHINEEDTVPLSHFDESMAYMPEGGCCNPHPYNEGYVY
Chain of SPIB (Q01892 whole entry): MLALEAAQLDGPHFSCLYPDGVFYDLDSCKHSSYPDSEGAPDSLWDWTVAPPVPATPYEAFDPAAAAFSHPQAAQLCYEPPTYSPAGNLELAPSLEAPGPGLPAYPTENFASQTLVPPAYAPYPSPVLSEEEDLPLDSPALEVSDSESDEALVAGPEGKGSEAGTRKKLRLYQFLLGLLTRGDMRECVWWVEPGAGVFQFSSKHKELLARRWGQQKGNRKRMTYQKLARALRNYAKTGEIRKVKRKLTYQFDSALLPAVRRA
Chain of CRX (O43186 whole entry): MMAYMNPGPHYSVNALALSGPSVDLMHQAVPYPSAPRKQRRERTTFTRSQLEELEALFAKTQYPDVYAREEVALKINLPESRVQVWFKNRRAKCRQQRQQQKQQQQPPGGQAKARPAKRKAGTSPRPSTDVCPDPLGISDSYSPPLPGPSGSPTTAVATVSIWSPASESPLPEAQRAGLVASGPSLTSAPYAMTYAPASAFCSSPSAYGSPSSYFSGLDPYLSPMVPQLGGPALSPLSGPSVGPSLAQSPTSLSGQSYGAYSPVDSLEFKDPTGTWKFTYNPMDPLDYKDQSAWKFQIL

TACGGA: the binding signal was 1.26 fold enrichment (6-mer frequency, TF over GST control) with FLI1; 1.25 fold enrichment (6-mer frequency, TF over GST control) in the experiment with ELK1; 1.21 fold enrichment (6-mer frequency, TF over GST control) in the experiment with GABPA; 1.37 fold enrichment (6-mer frequency, TF over GST control) with ERG; 1.3 fold enrichment (6-mer frequency, TF over GST control) with ELF1; 1.45 fold enrichment (6-mer frequency, TF over GST control) with EHF. In addition, the binding signal with SPI1 was 1.56 fold enrichment (6-mer frequency, TF over GST control); with SPIB, 1.48 fold enrichment (6-mer frequency, TF over GST control); in the experiment with ELK3, 1.43 fold enrichment (6-mer frequency, TF over GST control); with FEV, 1.26 fold enrichment (6-mer frequency, TF over GST control); with ETV5, 1.34 fold enrichment (6-mer frequency, TF over GST control); with SPIC, 1.21 fold enrichment (6-mer frequency, TF over GST control). Further, the binding signal in the experiment with ELF4 is 1.25 fold enrichment (6-mer frequency, TF over GST control); with ELK4, 1.15 fold enrichment (6-mer frequency, TF over GST control); with ETV2 it was 1.42 fold enrichment (6-mer frequency, TF over GST control); with ELF3, 1.42 fold enrichment (6-mer frequency, TF over GST control); in the experiment with CRX, 1 fold enrichment (6-mer frequency, TF over GST control); with ETV1 it was 1.39 fold enrichment (6-mer frequency, TF over GST control).
On to TCATGC, for which the binding signal in the experiment with FLI1 is 1.17 fold enrichment (6-mer frequency, TF over GST control); with ELK1, 1.22 fold enrichment (6-mer frequency, TF over GST control); in the experiment with GABPA, 1.19 fold enrichment (6-mer frequency, TF over GST control); with ERG it was 1.11 fold enrichment (6-mer frequency, TF over GST control); in the experiment with ELF1 it was 1.11 fold enrichment (6-mer frequency, TF over GST control); with EHF, 1.15 fold enrichment (6-mer frequency, TF over GST control). For the same sequence, the binding signal with SPI1 is 1.07 fold enrichment (6-mer frequency, TF over GST control); in the experiment with SPIB, 1.2 fold enrichment (6-mer frequency, TF over GST control); in the experiment with ELK3, 1.1 fold enrichment (6-mer frequency, TF over GST control); with FEV, 1.14 fold enrichment (6-mer frequency, TF over GST control); with ETV5 it was 1.09 fold enrichment (6-mer frequency, TF over GST control); with SPIC it was 1.11 fold enrichment (6-mer frequency, TF over GST control). Also, the binding signal was 1.18 fold enrichment (6-mer frequency, TF over GST control) with ELF4; 1.27 fold enrichment (6-mer frequency, TF over GST control) in the experiment with ELK4; 1.31 fold enrichment (6-mer frequency, TF over GST control) with ETV2; 1.18 fold enrichment (6-mer frequency, TF over GST control) in the experiment with ELF3; 1.03 fold enrichment (6-mer frequency, TF over GST control) in the experiment with CRX; 1.17 fold enrichment (6-mer frequency, TF over GST control) with ETV1.

The values above are taken from article PMC7862700, “An all-to-all approach to the identification of sequence-specific readers for epigenetic DNA modifications on cytosine”.
